# Test results taken from PubChem BioAssay (NCATS).
# Unmarked numbers belong to inactive results. Inconclusive results are not listed. Active and inactive are the calls of the source. Unless noted, calls come from the whole dose curve; as a rule, active = well fitted curve in either direction with a large enough effect (not every such curve was filed as active); inconclusive = small, poorly fitted or top-dose-only effect, or another doubt; inactive = flat fitted curve, though single readings scatter.
# Tests used:
# [1] = AP1 Signaling Pathway (AID 357); conditions: ME-180 AP-1-bla reporter, EGF-induced, beta-lactamase ratio, 5 h; at 17.2 µM (top of the series) unless noted;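 note: ME-180 reporter cells stimulated with EGF at its EC50 level; % is set by controls: 0 for no effect and ±100 for the full control effect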
# Summary of the method: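 A ratiometric CCF4 readout (405 nm excitation; 460 and 530 nm emission) quantified AP-1-driven beta-lactamase in ME-180 cells after 5 h with compound and EC50 EGF; AC50 values were derived for activators and inhibitors.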
# [2] = biological target: Glucocorticoid receptor (Homo sapiens) (UniProt P04150); assay: GR-GFP Redistribution (AID 450;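 active = compounds whose dose series gives a full or clear partial fitted curve of increased nuclear translocation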; note: potency is the fitted concentration of half-maximal effect)
# Glucocorticoid receptor (Homo sapiens), sequence (P04150 whole entry, looked up): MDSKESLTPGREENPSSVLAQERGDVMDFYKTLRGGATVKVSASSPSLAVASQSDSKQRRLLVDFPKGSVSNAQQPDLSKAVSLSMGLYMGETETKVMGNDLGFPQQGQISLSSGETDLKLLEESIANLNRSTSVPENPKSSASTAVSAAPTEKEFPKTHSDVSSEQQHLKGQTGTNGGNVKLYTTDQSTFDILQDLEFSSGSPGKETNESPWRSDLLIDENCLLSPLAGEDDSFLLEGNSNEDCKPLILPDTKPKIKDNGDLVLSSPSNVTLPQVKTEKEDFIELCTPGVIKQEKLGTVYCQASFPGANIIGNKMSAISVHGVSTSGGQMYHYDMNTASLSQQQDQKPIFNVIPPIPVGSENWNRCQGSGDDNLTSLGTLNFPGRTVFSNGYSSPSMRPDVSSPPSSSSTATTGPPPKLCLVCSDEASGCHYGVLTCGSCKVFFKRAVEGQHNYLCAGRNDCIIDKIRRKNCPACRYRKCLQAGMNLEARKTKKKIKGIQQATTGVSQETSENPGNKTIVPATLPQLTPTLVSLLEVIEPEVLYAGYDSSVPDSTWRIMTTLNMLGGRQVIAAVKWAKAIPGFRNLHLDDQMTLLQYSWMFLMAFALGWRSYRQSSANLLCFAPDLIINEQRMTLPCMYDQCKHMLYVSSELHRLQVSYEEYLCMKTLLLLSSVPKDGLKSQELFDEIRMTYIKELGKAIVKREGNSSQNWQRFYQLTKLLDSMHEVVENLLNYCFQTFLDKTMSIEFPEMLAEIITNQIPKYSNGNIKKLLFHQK
# [3] = qHTS Assay for Identification of Small Molecule Agonists for Hypoxia Response Element Signaling Pathway (AID 914; active = well fitted activation curve with a large enough effect in the signal ratio, with a control signal flat, not every such curve was filed as active; the % refers to the signal ratio; note: potency is the fitted concentration of half-maximal effect); conditions: ME-180 (cervical carcinoma) HRE-bla reporter, beta-lactamase ratio, CoCl2, 17 h; activation: active compounds read high
# Summary of the method: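 A beta-lactamase reporter under hypoxia response element control in ME-180 cells served as the system. Compound titrations plus EC50 CoCl2 ran 17 h at 37 degrees Celsius; AC50 values were fitted from %Activity.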
Structure (SMILES),"activity change, negative = inhibition [1]",Potency [2],Potency [3]
CN(C)c1ccc(-c2nn3c(-c4ccc(Cl)cc4)nnc3s2)cc1,21.4%,> 20.6 µM,10 µM (active)
CCNC(=O)c1cc2c(=O)n3cccc(C)c3nc2n(CCc2ccccc2)c1=N,20.4%,> 20.6 µM,10 µM (active)
